Test results as given in ChEMBL document CHEMBL3433997, “St. Jude Leishmania screening dataset” (2016).

Each molecule was assayed against Solute carrier family 2, facilitated glucose transporter member 1 (Homo sapiens) (UniProt P11166) (assay: ST_JUDE_LEISH: Cytotoxicity at 2uM final concentration against transgenic Leishmania Mexicana promastigotes LmGLUT1 that are glucose transport deficient and complemented with the human glucose transporter GLUT1. Activity is measured by DNA content using SYBR green in vitro).
Solute carrier family 2, facilitated glucose transporter member 1 (Homo sapiens), sequence (P11166 whole entry): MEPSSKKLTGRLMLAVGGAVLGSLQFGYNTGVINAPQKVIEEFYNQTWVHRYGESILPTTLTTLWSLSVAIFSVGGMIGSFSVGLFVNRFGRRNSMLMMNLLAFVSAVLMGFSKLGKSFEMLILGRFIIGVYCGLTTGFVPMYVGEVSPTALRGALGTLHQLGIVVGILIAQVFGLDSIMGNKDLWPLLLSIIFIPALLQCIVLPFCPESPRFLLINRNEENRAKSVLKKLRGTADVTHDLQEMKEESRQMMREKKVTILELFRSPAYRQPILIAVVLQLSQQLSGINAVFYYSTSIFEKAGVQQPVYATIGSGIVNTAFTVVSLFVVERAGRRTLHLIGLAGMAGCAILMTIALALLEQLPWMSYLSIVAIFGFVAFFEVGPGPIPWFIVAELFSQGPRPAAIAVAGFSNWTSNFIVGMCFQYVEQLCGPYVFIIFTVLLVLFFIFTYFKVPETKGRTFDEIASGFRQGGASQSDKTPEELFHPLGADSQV
Format: functional
In the case of `COC(=O)Cn1c(C2CCN(CC3CCN(C(=O)/C=C/c4ccc(Cl)c(Cl)c4)CC3)CC2)nc2ccccc21`, the inhibition is reported as 3.09%. `CCOCCCn1c(=N)c(C(=O)NC(C)c2ccccc2)cc2c(=O)n3cccc(C)c3nc21` (stereo not given) gave an inhibition of 7.84%. With `CCCCOC(=O)C1=C(C)NC2=C(C(=O)CC(c3ccc(OC)c(OC)c3)C2)C1c1ccc(O)cc1` (stereo not given) the inhibition was 10.4%. Molecule `CC(C)COc1ccc(Cl)cc1Cc1nc(-c2nc3ccc(CN4CCN(C)CC4)cc3[nH]2)co1` has an inhibition of 8.24%. For `O=C(NCCN1CCC(c2ccncc2)CC1)c1ccc(Nc2nccc(Nc3ccc(Oc4ccccc4)cc3)n2)cc1`, the inhibition was -0.62%. Work on `O=C(N[C@H]1CCN(Cc2ccc(OCCCN3CCCCC3)cc2)C1)c1ccc(Oc2ccccc2)cc1` yielded an inhibition of 72.1%. Work on `N#Cc1ccc(-c2ccc(OCC(O)CN3CCCN(C(=O)C(c4ccc5c(c4)OCO5)N4CCN(C/C=C/c5ccccc5)CC4)CC3)cc2)cc1` (stereo not given) yielded an inhibition of 4.32%. For `CN1CCC[C@@H](Oc2cc3c(cc2Br)CCN3C(=O)Nc2ccc(-c3ccncc3)c(Cl)c2)C1`, the inhibition was 2.29%. For `COc1cc(F)c2nccc([C@@H](O)CN3CCC(NC(=O)OCc4ccccc4)C(F)C3)c2c1` (stereo not given in full), the inhibition was 11.6%. `Clc1ccc2nc(-c3cccnc3)[nH]c2c1` showed an inhibition of 6.05%. Molecule `CCc1n[nH]c(C(=O)Nc2cccc(N3CCCC3)c2)c1C` has an inhibition of 0.38%. For `O=C1c2ccc([N+](=O)[O-])cc2C(=O)N1c1ccc2[nH]ncc2c1`, the inhibition was 2.79%. For `Cn1nccc1C(=O)NCCNCc1ccc(-c2cccc(-c3nc4cc(F)ccc4[nH]3)c2)cc1`, the inhibition was -0.28%. In the case of `O=C(c1ccc(OCCn2ccnc2)cc1)N1CCC(c2ccc(Br)cc2)C1` (stereo not given), the inhibition is reported as 0.09%. `CN(C)CCNC(=O)N1CCCN(c2ncnc3cc(-c4ccc(Cl)cc4)sc23)CC1` gave an inhibition of -0.35%. Work on `Cc1ccc(Nc2nc(-c3ccccn3)cs2)nc1` yielded an inhibition of 75.7%. For `COc1cccc(C(=O)Nc2ccc(Nc3nc(C)cc(N(C)C)n3)cc2)c1`, the inhibition was 12.8%. Work on `O=C(c1cc(C(=O)Nc2ccccc2F)c(=O)n(-c2ccccc2F)c1)c1cc(Cl)ccc1O` yielded an inhibition of 1.31%. For `Cc1ccc(NC(=O)Nc2ccc(Cl)c(C(F)(F)F)c2)cc1-c1ccc(C(=O)NCCN2CCOCC2)cc1`, the inhibition was 8.1%. `COc1cc2nc(NCCCOC(C)C)n3nc(-c4ccccc4)nc3c2cc1OC` showed an inhibition of 11.4%. For `COCCNCc1cccc(-c2cccc(CNC3CCN(Cc4ccccc4)CC3)c2)c1`, the inhibition was 2.73%. For `CC(C)NCC(O)Cn1c2ccc(Br)cc2c2cc(Br)ccc21` (stereo not given), the inhibition was 0.74%. Molecule `CS(=O)(=O)Cc1ccc(Nc2nccc(N3CCCc4cc(NC(=O)Nc5cccc(C(F)(F)F)c5)ccc43)n2)cc1` has an inhibition of 9.54%. In the case of `CO/N=C(\C)c1ccc2c(c1)CCN(CCC1CCC(NC(=O)c3cccc(-c4noc(C)n4)c3)CC1)CC2` (stereo not given), the inhibition is reported as 3.41%. Work on `CC(=O)c1cccc2cc(C(=O)NC3CCC(CCN4CCc5ccc(C#N)cc5C4)CC3)[nH]c12` (stereo not given) yielded an inhibition of 2.35%. `O=C(/C=C/c1ccc(Cl)cc1Cl)NCCCCCN1CCC(c2c[nH]c3ccccc23)CC1` showed an inhibition of -2.21%. `O=C(NCc1ccc(Cl)c(Cl)c1)c1ccc(C2CCN(Cc3ccc4[nH]cnc4c3)CC2)cc1` was tested, and the inhibition was 2.71%. Molecule `CCNc1cc(C(=O)N[C@@H](Cc2ccccc2)[C@H](O)CNCc2ccc3c(c2)OCCO3)cc(N2CCCCS2(=O)=O)c1` has an inhibition of 0.98%. Work on `O=C(Nc1ccc(F)cc1F)NC1CCN(c2ccnc3cc(Cl)ccc23)C1` (stereo not given) yielded an inhibition of 6.88%. For `COc1cc(Cc2cnc(N)nc2N)ccc1OCc1ccc(NC(C)=O)cc1`, the inhibition was 1.71%. `CC(C)(C)c1cc(C(=O)N2CCN(c3ccc(C(F)(F)F)cn3)CC2)n(Cc2ccc(F)cc2)n1` was tested, and the inhibition was -1.9%. In the case of `COc1ccc(-c2csc(N(CCCN(C)C)C(=O)c3cc4c(C)nn(-c5ccccc5)c4s3)n2)cc1`, the inhibition is reported as 0.66%. In the case of `CC1(C)CCCN(C(=O)c2cccc(-n3nc(-c4ccc(Cl)cc4)cc3N)c2)C1`, the inhibition is reported as 2.79%. In the case of `Nc1ncc(-c2ccc(F)c(Cl)c2)c(N)n1`, the inhibition is reported as 1.16%. In the case of `CCOC(=O)c1ccc(Nc2cc(Nc3ccc(C(=O)OCC)cc3)nc(C)n2)cc1`, the inhibition is reported as 7.7%. For `Cc1ccc2ccccc2c1CCCON1C(=N)N=C(N)NC1(C)C`, the inhibition was 4.76%. For `COc1cc2nc(N3CCC(CNC(=O)c4ccc(OC(F)(F)F)cc4)CC3)nc(N)c2cc1OC`, the inhibition was -0.03%. In the case of `COc1cc(OC)nc(C(Sc2ccc(NC(=O)c3cccs3)cc2)c2ccccc2)n1` (stereo not given), the inhibition is reported as 6.79%. In the case of `Cc1ccc(-n2c(C)nc3c(Nc4ccc(-c5ccncc5)cc4)ncnc32)c(C)c1`, the inhibition is reported as 91.7%. With `COc1cc2ncnc(Nc3ccc(OCc4ccccc4Br)c(OC)c3)c2cc1OC` the inhibition was 1.37%.
